“And” between values parts separate entries of the source, which are not always exact repeats. Identical values can stand only once. Inconclusive results are not listed. A structure can be active in one record and inactive in another. The source made the active and inactive calls. Unless noted, calls follow the shape of the dose curve; as a rule, active = well fitted curve in the direction sought with a large enough effect in the repeat runs; inconclusive = weak or mixed curves; inactive = no such curve, though single readings can be large; an effect the other way counts as inactive or inconclusive.
Key:
[1] = qHTS assay to identify small molecule antagonists of the estrogen related receptor (ERR) signaling pathway from Tox21 library - cell viability counter screen (AID 1224834); also: nearly all actives have a fitted effect of over 30% in size
How it was run: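 Cytotoxicity of test substances is gauged in the same ERR cells used for the antagonist screen, after 17.5 h of compound treatment at 37 C, by CellTiter-Fluor fluorescence measured after 30 min.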

[2] = molecular target: Luciferin 4-monooxygenase (Photinus pyralis) (UniProt P08659); assay: qHTS assay to identify small molecule inhibitors of firefly luciferase (AID 1224835); also: series mostly up to about 120 µM; nearly all actives have a fitted effect of over 25% in size
Sequence of Luciferin 4-monooxygenase (Photinus pyralis) (P08659 whole entry, looked up): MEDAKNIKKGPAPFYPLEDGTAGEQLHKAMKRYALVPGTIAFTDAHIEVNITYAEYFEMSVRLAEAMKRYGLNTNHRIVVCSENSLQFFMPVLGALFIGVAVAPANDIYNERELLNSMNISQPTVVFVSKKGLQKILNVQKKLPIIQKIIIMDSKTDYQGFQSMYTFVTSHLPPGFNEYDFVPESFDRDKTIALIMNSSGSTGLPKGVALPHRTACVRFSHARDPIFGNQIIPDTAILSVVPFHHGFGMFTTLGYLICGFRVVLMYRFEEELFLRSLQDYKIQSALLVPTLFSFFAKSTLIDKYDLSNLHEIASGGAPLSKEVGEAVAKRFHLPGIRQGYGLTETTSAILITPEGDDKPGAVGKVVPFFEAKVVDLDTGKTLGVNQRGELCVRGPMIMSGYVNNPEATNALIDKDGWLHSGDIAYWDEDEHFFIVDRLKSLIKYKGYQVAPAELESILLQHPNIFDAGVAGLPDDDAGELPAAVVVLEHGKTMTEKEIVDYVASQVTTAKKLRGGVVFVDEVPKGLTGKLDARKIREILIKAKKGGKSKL
How it was run: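 Quantitative HTS format; KM concentrations of both substrates. Purified P. pyralis FLuc activity quantified from luminescence images.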

[3] = qHTS assay to identify small molecule agonists of the constitutive androstane receptor (CAR) signaling pathway - cell viability counter screen (AID 1224836); also: nearly all actives have a fitted effect of over 45% in size; also: potency is read from the fitted curve at half-maximal effect
How it was run: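 HepG2-CYP2B6-hCAR, 2500 cells/well, 4 h pre-incubation; cpd 15 conc + PK11195 0.75 uM final; 23 h, 37 C/5% CO2; CellTiter-Fluor, fluorescence.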

[4] = qHTS assay to identify small molecule antagonists of the constitutive androstane receptor (CAR) signaling pathway - cell viability counter screen (AID 1224837); also: nearly all actives have a fitted effect of over 45% in size; also: potency is read from the fitted curve at half-maximal effect
How it was run: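 Multiplexed cytotoxicity read-out for the CAR antagonist screen: double-stable HepG2-CYP2B6-hCAR cells co-treated with 50 nM CITCO (final) and compound over 15 concentrations, incubated 23 hr, then assessed by CellTiter-Fluor fluorescence.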

[5] = molecular target: Nuclear receptor subfamily 1 group I member 3 (Homo sapiens) (UniProt Q14994); assay: qHTS assay to identify small molecule antagonists of the constitutive androstane receptor (CAR) signaling pathway (AID 1224838); also: nearly all actives have a fitted effect of over 40% in size
Sequence of Nuclear receptor subfamily 1 group I member 3 (Homo sapiens) (Q14994 whole entry, looked up): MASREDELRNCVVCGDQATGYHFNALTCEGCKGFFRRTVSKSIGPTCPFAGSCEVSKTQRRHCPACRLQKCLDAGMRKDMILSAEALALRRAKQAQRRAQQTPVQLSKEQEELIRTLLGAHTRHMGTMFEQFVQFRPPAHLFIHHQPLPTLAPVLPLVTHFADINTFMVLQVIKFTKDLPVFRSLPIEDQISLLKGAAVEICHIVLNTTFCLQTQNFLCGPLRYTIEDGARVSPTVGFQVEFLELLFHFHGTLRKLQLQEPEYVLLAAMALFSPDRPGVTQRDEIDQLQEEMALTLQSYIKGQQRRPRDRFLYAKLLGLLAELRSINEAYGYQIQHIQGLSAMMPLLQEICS
How it was run: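 Compounds were titrated across 15 concentrations onto HepG2 cells double-stably expressing hCAR and a CYP2B6-2.2kb reporter, together with 50 nM CITCO (final). After 24 h at 37 C, luciferase activity was measured by luminescence.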

[6] = molecular target: Nuclear receptor subfamily 1 group I member 3 (Homo sapiens) (UniProt Q14994); assay: qHTS assay to identify small molecule agonists of the constitutive androstane receptor (CAR) signaling pathway (AID 1224839); also: nearly all actives have a fitted effect of over 15% in size; also: potency is read from the fitted curve at half-maximal effect
How it was run: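 HepG2-CYP2B6-hCAR cells, 2500/well, 4 h pre-incubation; compounds 15 conc.; PK11195 0.75 uM final; 24 h, 37 C/5% CO2; ONE-Glo luciferase read.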

[7] = qHTS assay to identify small molecule antagonists of the estrogen related receptor signaling pathway with the pleiotropic PPARgamma coactivator (PGC) from Tox21 10K library - cell viability counter screen (AID 1224840; active = well fitted cell-killing curve with a large enough effect in the repeat runs, not every such curve was filed as active; also: nearly all actives have a fitted effect of over 40% in size; also: potency is read from the fitted curve at half-maximal effect)
How it was run: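 Step one, plate 2,000 PGC/ERR cells per well; step two, incubate 6 h at 37 C/5% CO2; step three, pin-transfer compounds; step four, incubate 17.5 h; step five, add CellTiter-Fluor and read fluorescence after 30 min.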

[8] = qHTS assay to identify small molecule antagonists of the estrogen related receptor signaling pathway with the pleiotropic PPARgamma coactivator (PGC) from Tox21 10K library (AID 1224841; call rule not given here; also: actives are mostly falling curves and most rising ones were filed inactive; nearly all actives have a fitted effect of over 50% in size; also: potency is read from the fitted curve at half-maximal effect)
How it was run: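 Antagonism in this quantitative HTS is taken from loss of luciferase signal in PGC/ERR cells. Cells (2,000/well) are treated with compounds in DMSO after a 6 h settling period and read by One-Glo luminescence after 18 h.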

[9] = qHTS assay to identify small molecule agonists of the estrogen related receptor signaling pathway with the pleiotropic PPARgamma coactivator (PGC) from Tox21 10K library (AID 1224842); also: nearly all actives have a fitted effect of over 15% in size
How it was run: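 PGC/ERR reporter cells (NTP line) were seeded 2,000 per well, rested 6 h at 37 C/5% CO2, then pin-dosed with compounds in DMSO for 18 h at 37 C; luciferase read by One-Glo luminescence after 30 min at room temperature.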

[10] = molecular target: Thyrotropin receptor (Homo sapiens) (UniProt P16473); assay: qHTS assay to identify small molecule agonists of the thyroid stimulating hormone receptor (TSHR) signaling pathway (AID 1224843; calls by dose curve; also: nearly all actives have a fitted effect of over 45% in size)
Sequence of Thyrotropin receptor (Homo sapiens) (P16473 whole entry, looked up): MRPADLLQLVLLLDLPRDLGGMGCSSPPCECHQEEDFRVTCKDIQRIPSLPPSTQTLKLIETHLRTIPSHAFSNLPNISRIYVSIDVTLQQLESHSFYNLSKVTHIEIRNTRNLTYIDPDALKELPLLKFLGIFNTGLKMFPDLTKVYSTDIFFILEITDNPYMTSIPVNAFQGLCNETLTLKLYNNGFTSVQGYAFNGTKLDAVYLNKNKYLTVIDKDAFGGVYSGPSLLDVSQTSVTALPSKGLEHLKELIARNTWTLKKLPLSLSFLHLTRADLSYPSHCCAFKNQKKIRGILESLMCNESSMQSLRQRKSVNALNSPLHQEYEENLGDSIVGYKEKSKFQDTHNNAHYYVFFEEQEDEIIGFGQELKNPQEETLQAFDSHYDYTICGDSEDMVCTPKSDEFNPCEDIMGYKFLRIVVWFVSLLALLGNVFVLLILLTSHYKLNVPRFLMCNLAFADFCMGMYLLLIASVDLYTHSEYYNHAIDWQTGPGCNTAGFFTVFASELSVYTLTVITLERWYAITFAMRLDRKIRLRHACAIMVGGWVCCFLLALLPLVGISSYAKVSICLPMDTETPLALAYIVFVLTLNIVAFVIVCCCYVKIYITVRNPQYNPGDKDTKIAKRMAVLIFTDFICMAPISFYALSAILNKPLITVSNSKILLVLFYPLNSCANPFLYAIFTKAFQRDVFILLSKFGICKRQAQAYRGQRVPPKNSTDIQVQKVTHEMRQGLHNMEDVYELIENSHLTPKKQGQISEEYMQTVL
How it was run: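 Cell line HEK293 with TSHR; density 800/well. Exposure 30 min RT. Readout HTRF cAMP (cAMP-d2/anti-cAMP-cryptate), 1 h RT before reading.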

Measured: Potency

O=c1cc[nH]c(=S)[nH]1
inactive: all assays above

COc1ccc2[nH]cc(CCNC(C)=O)c2c1
inactive: all assays above

CCCCC(CC)COC(=O)/C=C/c1ccc(OC)cc1 (stereo not drawn)
inactive: all assays above

CC(O)C(=O)O (stereo not drawn)
not listed: [8] | [9]
inactive: all other assays above

NNC(=O)c1ccncc1
not listed: [1]
inactive: all other assays above

CNC[C@H](O)c1cccc(O)c1
inactive: [1] | [3] | [4] | [5] | [6] | [7]

O=S(=O)(O)c1ccc2cc(O)ccc2c1
inactive: [2] | [3] | [4] | [5] | [6] | [7]

Cc1cn([C@H]2C[C@H](N=[N+]=[N-])[C@@H](CO)O2)c(=O)[nH]c1=O
not listed: [5] | [6] | [10]
inactive: all other assays above

Cn1cc[nH]c1=S
not listed: [5] | [8] | [9]
inactive: all other assays above

CC(C)(Oc1ccc(C2CC2(Cl)Cl)cc1)C(=O)O (stereo not drawn)
not listed: [8] | [9]
inactive: all other assays above

CC(O)CN(CCN(CC(C)O)CC(C)O)CC(C)O (stereo not drawn)
not listed: [8] | [9]
inactive: all other assays above

NS(=O)(=O)c1cc(C(=O)O)c(NCc2ccco2)cc1Cl
not listed: [5] | [6]
inactive: all other assays above

O=c1ccc2ccccc2o1
not listed: [8] | [9]
inactive: all other assays above

C/C=C/c1ccc(OC)cc1
not listed: [8] | [9]
inactive: all other assays above

Cn1c(=O)c2[nH]cnc2n(C)c1=O
inactive: [1] | [2] | [3] | [4] | [7] | [10]

CCCNC(=O)NS(=O)(=O)c1ccc(Cl)cc1
inactive: [1] | [2] | [3] | [4] | [7] | [10]

Cc1ccccc1C(OCCN(C)C)c1ccccc1 (stereo not drawn)
not listed: [8]
inactive: all other assays above

Cc1noc(NS(=O)(=O)c2ccc(N)cc2)c1C
not listed: [8] | [9]
inactive: all other assays above

NC(N)=O
not listed: [8] | [9]
inactive: all other assays above

NC(=O)c1cnccn1
not listed: [10]
inactive: all other assays above

Nc1ccc(C(=O)O)cc1
not listed: [8] | [9]
inactive: all other assays above

CC1(C)[C@@H]2CC[C@@]1(C)C(=O)C2
inactive: all assays above

CC(=O)NS(=O)(=O)c1ccc(N)cc1
not listed: [8] | [9] | [10]
inactive: all other assays above

O=C(O)CCC(=O)O
not listed: [1]
inactive: all other assays above

CCCN(CCC)S(=O)(=O)c1ccc(C(=O)O)cc1
not listed: [5] | [6]
inactive: all other assays above

CC(=O)Nc1nnc(S(N)(=O)=O)s1
not listed: [8] | [9]
inactive: all other assays above

Cc1cc(=O)[nH]c(=S)[nH]1
not listed: [8] | [9]
inactive: all other assays above

Cc1cc(=O)n(-c2ccccc2)n1C
not listed: [10]
inactive: all other assays above

C[C@]12C=CC(=O)C=C1CC[C@@H]1[C@@H]2[C@@H](O)C[C@@]2(C)[C@H]1CC[C@]2(O)C(=O)CO
inactive: [2] | [3] | [4] | [5] | [6] | [7]

CCCCOC(=O)CC(CC(=O)OCCCC)(OC(C)=O)C(=O)OCCCC
active: [6] 17.4 µM and 27.3 µM
inactive and 24.6 µM (active): [8]
not listed: [10]
inactive: all other assays above

O=C(O)c1[nH]n(-c2ccc(S(=O)(=O)O)cc2)c(=O)c1N=Nc1ccc(S(=O)(=O)O)cc1
inactive: [2] | [5] | [6] | [10]
active: [3] 30.7 µM and 45.4 µM | [4] 48.7 µM and 28.6 µM | [7] 27.4 µM and 45.4 µM

— PubChem BioAssay (Tox21)
